Assay results taken from PubChem BioAssay (NCI).
About 79,000 compounds went through this panel and 15% of them were active in at least one assay; those are over-represented in the sample as a whole. No stated cut-off is given here; in the data, active means growth inhibition above about 70%; inactive means the rest.

How the values were obtained:
[1] = NCI Yeast Anticancer Drug Screen. Data for the rad50 strain (AID 155);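 further: 0% = growth of vehicle-only cultures of the same strain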; conditions: S. cerevisiae rad50 strain growth inhibition; at 50.0 µM; active compounds read high
Procedure, shortened: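 Vehicle-treated cultures provide the reference for the growth inhibition reported for compound-exposed, repair-deficient yeast.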

[2] = NCI Yeast Anticancer Drug Screen. Data for the mec2-1 strain (AID 157); conditions: S. cerevisiae mec2-1 strain, at 50.0 µM, active compounds read high
Procedure, shortened: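 Strain: mec2-1 (DNA repair/cell cycle alteration). Compound exposure, then growth measured; inhibition expressed relative to vehicle.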

[3] = NCI Yeast Anticancer Drug Screen. Data for the sgs1 mgt1 strain (AID 161);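 further: 0% = growth of cultures given vehicle only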; conditions: S. cerevisiae sgs1 mgt1 strain, at 50.0 µM, active compounds read high
Procedure, shortened: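 Read-out: growth inhibition vs vehicle controls. Cells: mutant yeast strain deficient in DNA damage repair.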

[4] = NCI Yeast Anticancer Drug Screen. Data for the cln2 rad14 strain (AID 165);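 further: 0% = growth equal to vehicle treated cultures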; conditions: S. cerevisiae cln2 rad14 strain, at 50.0 µM, active compounds read high
Procedure, shortened: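 Compounds are applied to the cln2 rad14 yeast strain, and growth is then compared with that of vehicle-treated cultures to give inhibition.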

[5] = NCI Yeast Anticancer Drug Screen. Data for the bub3 strain (AID 167); conditions: S. cerevisiae bub3 mutant strain, at 50.0 µM, active compounds read high
Procedure, shortened: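 Mutant yeast screening strain plus compound; vehicle-treated cultures serve as the 0% inhibition reference.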

[6] = NCI Yeast Anticancer Drug Screen. Data for the mlh1 rad18 strain (AID 175); conditions: S. cerevisiae mlh1 rad18 strain growth inhibition; at 50.0 µM; active compounds read high
Procedure, shortened: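 Read-out is yeast growth inhibition, calculated against vehicle-only controls. The compound was applied to a strain engineered with DNA damage repair alterations.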

Measured: growth inhibition

C=CCC(OC(C)=O)c1ccc(C(C)C)cc1 (centres undefined)
inactive: [1] 4% | [2] 0.9% | [3] -23.4% | [4] -55.1% | [5] -0.5% | [6] 5.45%

CCCCCCCCCCC(=O)CCCCCCCCCC
inactive: [1] 7.15% | [2] -12.2% | [3] 8.1% | [4] 16.8% | [5] 7.6% | [6] 7.05%

COC1OC(C(COC(C)=O)OC(C)=O)C(OC(C)=O)C(OC(C)=O)C1OC(C)=O (centres undefined)
inactive: [1] 13.8% | [2] 1.75% | [3] 4.35% | [4] -46.5% | [5] 52.2% | [6] -14.8%

CC(=O)/C(C)=N\OC(=O)Nc1ccccc1
inactive: [1] 1.2% | [2] -8.2% | [3] -2.65% | [4] -7% | [5] 9.4% | [6] -9.95%

O=C(O)C1CSC(c2ccccc2)N1 (centres undefined)
inactive: [1] 1.95% | [2] -12.8% | [3] -4.35% | [4] 3% | [5] -5.55% | [6] 2.55%

O=Cc1ccc(Cl)c(Cl)c1
inactive: [1] -3.55% | [2] -9.5% | [3] -18.8% | [4] -16.9% | [5] -5.85% | [6] -23.1%

c1ccc(Nc2ccccn2)nc1
inactive: [1] -10.2% | [2] -13.8% | [3] -21% | [4] -87.8% | [5] 3.8% | [6] -24.6%

CCOC(=O)CSCCC#N
inactive: [1] 2.85% | [2] 2.35% | [3] -5.05% | [4] -7.9% | [5] 1.75% | [6] 0.65%

CC(C)c1ccc(C(=O)OCCCl)cc1
inactive: [1] 29.7% | [2] 9% | [3] 6.6% | [4] -3.05% | [5] -4.2% | [6] 23.8%

CCOc1ccc(C(=O)O)cc1
inactive: [1] 34.8% | [2] -12.8% | [3] -1.65% | [4] 4.85% | [5] 8.2% | [6] 31.1%

NC(=O)OCCO
inactive: [1] 19.2% | [2] 6.45% | [3] 10.9% | [4] 9.65% | [5] -2.35% | [6] 26.5%

Clc1cccc(Cl)c1C1CSc2ccccc2N=C1c1ccccc1 (centres undefined)
inactive: [1] -2.55% | [2] 8.9% | [3] 16.3% | [4] 11% | [5] -0.9% | [6] 3.65%

Nc1cc2ccccc2c(O)c1O
inactive: [1] 32.1% | [2] 35% | [3] 39.1% | [4] 20.7% | [5] 38% | [6] 14.2%

COC1=C(OC)C(=O)C(SC/C=C(\C)CCCC(C)CCCC(C)CCCC(C)C)=CC1=O (centres undefined)
inactive: [1] -31.8% | [2] -24.4% | [3] -43.5% | [4] 16.6% | [5] -52.6% | [6] -61.1%

Nc1nc2nnc(-c3ccccc3)c(-c3ccccc3)n2n1
inactive: [1] 12.8% | [2] 14.1% | [3] 6.4% | [4] 13.8% | [5] 9.65% | [6] -8.8%

C=C(OC(C)=O)c1ccccc1
inactive: [1] 6.45% | [2] -12.4% | [3] 5.8% | [4] -7.25% | [5] 28.3% | [6] 0.05%

Cc1ccc(NC(=S)N2CCOCC2)cc1C
inactive: [1] 0.55% | [2] -17.4% | [3] 29.6% | [4] 8.35% | [5] 4.2% | [6] -1.55%

NC(=O)NCCO
inactive: [1] -17.5% | [2] 4.1% | [3] 13.8% | [4] -18.6% | [5] -6.05% | [6] 13.3%

Cc1ccccc1CC(N)C(=O)O (centres undefined)
inactive: [1] 2.95% | [2] 10.7% | [3] 2.7% | [4] -15.2% | [5] 8.85% | [6] 1.85%

CCOc1ccccc1NC(=O)CCl
inactive: [1] 16.4% | [2] 3.2% | [3] 8.6% | [4] -5.2% | [5] 18.9% | [6] 39.9%

Cc1ccc(OC(=O)c2ccccc2)cc1
inactive: [1] 9.3% | [2] -9.65% | [3] -18.6% | [4] -6.75% | [5] -8.6% | [6] -14.6%

CC(=O)Nc1ccc(O)c(C)c1
inactive: [1] 10.8% | [2] 3.35% | [3] -25.8% | [4] -21.8% | [5] -14.8% | [6] -1.1%

CCNC(=O)Oc1ccc[nH]c1=O
inactive: [1] -7.65% | [2] -10.8% | [3] -1.1% | [4] -15.9% | [5] -2.2% | [6] -47.8%

N#Cc1ccc(OC(=O)Nc2c(Cl)cc(Cl)cc2Cl)cc1
inactive: [1] -10.2% | [2] -14.7% | [3] 15.4% | [4] 23.2% | [5] 30.4% | [6] 9.95%

CC(=O)NC(CCC(=O)c1ccccc1)C(=O)O (centres undefined)
inactive: [1] 18.1% | [2] -4.95% | [3] 17.3% | [4] 5.05% | [5] 0% | [6] 16%

Clc1ncnc2nc[nH]c12
inactive: [1] -1.9% | [2] -1% | [3] 15.5% | [4] 16.9% | [5] 0.35% | [6] -39.4%

CC1CCC(C)(C)c2ccccc21 (centres undefined)
inactive: [1] 2.65% | [2] -7.25% | [3] -2.5% | [4] -2.5% | [5] -7.75% | [6] 2.3%

NC(CSSCC(N)C(=O)O)C(=O)O (centres undefined)
inactive: [1] -11.6% | [2] -20% | [3] 1.35% | [4] 4% | [5] -20.9% | [6] -2.05%

Nc1nnc2cc(F)ccc2n1
inactive: [1] -18% | [2] -9.75% | [3] -5.9% | [4] 21.8% | [5] 11.7% | [6] -12.2%

CCc1ccccc1C(=O)N(CC)CC
inactive: [1] -14.8% | [2] 18.4% | [3] 16.6% | [4] 32% | [5] -16.1% | [6] -6.65%

CCOC(=O)CO
inactive: [1] 26% | [2] 6.85% | [3] -13.4% | [4] 0.3% | [5] 17.2% | [6] 18.9%

CCC(/C=C\C(C)=O)CC
inactive: [1] -28.3% | [2] -25.2% | [3] -27.6% | [4] 5.35% | [5] -10.6% | [6] -12.8%

Cc1onc(-c2ccccc2Cl)c1C(=O)Cl
inactive: [1] -41.3% | [2] -41.3% | [3] -13.2% | [4] 4.5% | [5] -31.1% | [6] -29.3%

Oc1ccc2ccccc2c1CN1CCOCC1
inactive: [1] 26.9% | [2] 5.4% | [3] 32.9% | [4] 27.9% | [5] 15.1% | [6] 19%
